Compounds with a hit are over-represented: about 2.4% of the library has one in this group of screens.
TNF necrop inh: TNF-alpha cell death inhibition in Jurkat FADD-/- cells; activation (protection from cell death), % at 10 µM; Jurkat FADD-/- TNF necroptosis rescue, ATP luminescence, 24 h; 0 = TNF only, 100 = no-TNF cells; actives 0.068% (n = 220,000);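 active = activation, meaning protection from cell death, of at least 50% relative to plate controls; inactive = activation below 50%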;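 note: necroptosis triggered by 40 ng/mL TNF-alpha added together with compound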
Bim-Mcl-1: human Bim-Mcl-1 interaction inhibition | Bead-based flow cytometry, Bim peptide-Mcl-1 binding | actives 0.1% (n = 190,000) | inhibition, % at 10 µM; in the data active = inhibition above about 40%;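 note: 0% = no compound tracer wells and 100% = peptide blocker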
Target sequence (Q07820 whole entry, looked up): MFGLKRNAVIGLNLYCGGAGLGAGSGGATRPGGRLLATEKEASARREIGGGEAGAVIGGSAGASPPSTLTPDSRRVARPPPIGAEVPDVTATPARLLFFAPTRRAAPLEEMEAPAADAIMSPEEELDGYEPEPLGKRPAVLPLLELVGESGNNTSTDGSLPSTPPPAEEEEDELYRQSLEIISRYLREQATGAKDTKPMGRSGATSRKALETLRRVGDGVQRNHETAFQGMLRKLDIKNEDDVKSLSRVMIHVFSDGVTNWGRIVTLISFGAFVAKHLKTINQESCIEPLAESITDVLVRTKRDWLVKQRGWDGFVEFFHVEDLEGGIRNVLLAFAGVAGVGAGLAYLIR
Mcl1-Bid inh: disrupts binding of human Mcl-1 to Bid peptide; TR-FRET Mcl-1/Bid-Dy647 peptide binding, 1536-well; inhibition, % at 21.7 µM; actives 0.97% (n = 220,000); AID 1021;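 active = compounds that cut the binding signal by more than half at the single screening dose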;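 note: His-tagged Mcl-1 with europium anti-His antibody binding Bid BH3 peptide; 0% = Mcl-1 plus peptide wells and 100% = peptide-only wells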
Mcl1 Noxa PPI: disrupts binding of human Mcl-1 to Noxa peptide | TR-FRET Mcl-1/Noxa peptide binding, 2 h | inhibition, % at 21.7 µM | actives 1.5% (n = 220,000) | AID 1022;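 active = compounds that cut the protein-peptide binding signal by more than 50% relative to plate controls in a single-dose test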;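 note: His-tagged Mcl-1 with rhodamine Noxa BH3 peptide and terbium anti-His antibody; 0% = Mcl-1 plus Noxa peptide wells and 100% = peptide-only wells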
MCL1-BIM inh: inhibitors of human MCL1 binding to BIM-BH3 peptide. GST-MCL1 / FITC-Bim-BH3 fluorescence polarization. inhibition, % at 10.9 µM. actives 0.68% (n = 320,000);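 active = inhibition above the mean inhibition of all tested compounds plus 3 SD, set per campaign, cut at about 40% in these data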;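 note: 0% = DMSO wells and 100% = unlabeled Bim-BH3 peptide control; higher means more loss of mP so more displacement of Bim peptide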
L929 necroptosis: blocks zVAD induced death of L929 cells. actives 0.38% (n = 220,000). viability rescue, % at 10 µM. AID 1377. L929 zVAD necroptosis rescue, ATP luminescence, 24 h; with zVAD 60 µM;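 active = activation, scaled between plate controls, above about 75%, limit read from the data; inactive = activation under that limit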;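 note: 0% = zVAD with DMSO and 100% = DMSO alone without zVAD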
* marks the source's active call; other numbers are inactive results; x = not tested or not shown.

SMILES | TNF necrop inh | Bim-Mcl-1 | Mcl1-Bid inh | Mcl1 Noxa PPI | MCL1-BIM inh | L929 necroptosis
COc1cc(NC(=S)NC(=O)c2ccccc2F)ccc1NC(=O)c1ccco1 | -4 | -7 | 53* | 32 | 12 | 1
Clc1ccc(C2=NNC(=NCc3ccc4c(c3)OCO4)SC2)cc1 | 4 | -4 | 10 | 62* | 0 | 2
CC(C)C1Nc2ccc(C(=O)NCCCN3CCOCC3)cc2NC1=O (stereo not drawn) | x | x | x | x | -1 | x
O=C(COc1cccc2c1CCN(Cc1ccc(Br)cc1)C2=O)NCc1ccco1 | -2 | 6 | 95* | 17 | -1 | 2
N=c1c(C(=O)NCc2ccccc2)cc2c(=O)n3ccccc3nc2n1Cc1ccco1 | -15 | -2 | -17 | 58* | -1 | -2
COc1ccc(S(=O)(=O)NCCCn2ccnc2)cc1Cl | x | x | x | x | -4 | x
C/C(=N\NC(=O)c1cccc(N/N=C(\C)c2ccco2)c1)c1ccco1 | -1 | 3 | -41 | 84* | x | 3
COc1cc(/C=N/NC(=O)c2cccc(S(=O)(=O)N3CCCCC3)c2)cc(Br)c1O | 0 | 0 | -43 | 72* | 5 | 6
CCN(CC)c1ccc(NC(=O)CCCCCN2C(=O)c3ccccc3C2=O)cc1 | 0 | 0 | -2 | 63* | 7 | 28
COc1ccc(N(CC(=O)NC2CCCC2)C(=O)CCC(=O)Nc2cc(C)on2)cc1OC | x | x | x | x | 4 | x
Oc1ccc(C=NCC2COc3ccccc3O2)cc1 (stereo not drawn) | -7 | 80* | -9 | 14 | 3 | -1
Cc1ccc(S(=O)(=O)Nc2nc3ccccc3nc2N2CCN(c3ccccc3F)CC2)cc1 | 0 | -5 | 4 | 51* | 3 | 0
Cc1c(OC(C)C(=O)N2C[C@H]3C[C@@H](C2)c2cccc(=O)n2C3)ccc2c3c(c(=O)oc12)CCCC3 (stereo partly drawn) | x | x | x | x | 4 | x
Cc1cc(O)cc2c(=O)c3ccccc3sc12 | -1 | 2 | -22 | 59* | 2 | 43
COc1ccc(NCc2ccc([N+](=O)[O-])s2)c(OC)c1 | -11 | -1 | 12 | 53* | 1 | -1
CCCn1c(SCC(=O)c2cc(C)n(C3CC3)c2C)n[nH]c1=O | x | x | x | x | -2 | x
CC(C)[C@H](NC(=O)Cc1ccccc1)C(=O)OCc1cc(=O)n2c(n1)sc1ccccc12 | -1 | -3 | 2 | 76* | 15 | 1
CCc1ccc(S(=O)(=O)/N=C2\C=CC(=O)c3ccccc32)cc1 | -1 | 1 | -12 | 87* | 19 | 3
N#C/C(=C\c1ccccc1)C(=O)Nc1ccccn1 | x | x | x | x | -3 | x
N#C/C(=C/c1ccc(-c2ccc(S(N)(=O)=O)cc2)o1)c1nc2ccccc2s1 | 2 | -23 | 53* | 21 | 15 | 4
CCC(C)(C)n1nnnc1C(C(C)C)N(Cc1ccco1)Cc1cc2cc3c(cc2[nH]c1=O)OCO3 (stereo not drawn) | -4 | -1 | -11 | 9 | 46* | 0
NC(=S)n1[nH]c(-c2ccc([N+](=O)[O-])cc2)c(N=Nc2ccc(O)cc2)c1=O | -3 | -1 | 65* | 73* | 9 | 0
O=C(CSc1nnc2ncccn12)Nc1cccc2ccccc12 | x | x | x | x | 1 | x
CCN1CCc2c(OCc3ccc(C(=O)OC)o3)cccc2C1=O | 0 | -1 | 92* | 14 | 3 | 1
CC(C)=CCc1c(O)ccc2c1OC(c1ccc(O)c(O)c1)CC2=O (stereo not drawn) | -1 | -1 | -6 | 33 | 16 | 11
SMILES | TNF necrop inh | Bim-Mcl-1 | Mcl1-Bid inh | Mcl1 Noxa PPI | MCL1-BIM inh | L929 necroptosis
CC1(C)Cc2ccccc2C(Nn2cnnc2)=N1 | -3 | 3 | -15 | -18 | 11 | 0
Cc1ccc(S(=O)(=O)N2CCN(C)CC2c2ccccc2)cc1 (stereo not drawn) | x | x | x | x | -4 | x
Cc1cc(Nc2ccc(Cl)cc2)nc(N)n1 | -2 | 0 | -24 | 15 | 2 | 0
CC1CCCC(C)N1C(=O)COC(=O)c1ccc(F)c(S(=O)(=O)N2CCOCC2)c1 (stereo not drawn) | x | x | x | x | -1 | x
CNc1ccc(Br)cc(C(=O)/C=C/c2ccc(Cl)cc2Cl)c1=O | -4 | 2 | 13 | 92* | -44 | -3
Cc1cc(C)cc(C(=O)N/N=C/c2ccoc2)c1 | x | x | x | x | 1 | x
COc1ccc(N=C2NC(=O)/C(=C\C=C\c3ccco3)S2)cc1 | -1 | 6 | -36 | 82* | x | 6
CC1Sc2ccc(S(=O)(=O)N3CCC(C(=O)Nc4cccc(Cl)c4)CC3)cc2NC1=O (stereo not drawn) | x | x | x | x | -20 | x
CSc1ccccc1NC(=O)c1cc2ncc(Br)cn2n1 | 0 | -1 | -19 | 59* | 12 | 1
Cc1cc(=O)[nH]c(N/N=C/C2=C(N3CCOCC3)C(=C\c3ccc(Cl)cc3)/CC2)n1 | 1 | -3 | 32 | 56* | -10 | 2
FC(F)(F)c1nc(-c2cccs2)ncc1-c1nnnn1-c1ccc(Cl)cc1 | -10 | 0 | 65* | 3 | -1 | 0
O=C(O)Cc1sc(Nc2ccc(F)cc2)nc1-c1cccs1 | 0 | -3 | -3 | 53* | 4 | 3
NC(=O)c1ccsc1NC(=O)CSc1nnc(Nc2ccccc2)s1 | 1 | 0 | -37 | 69* | 8 | 7
[O-][n+]1ccc(C(O)c2ccccc2)cc1 (stereo not drawn) | x | x | x | x | -6 | x
COc1cc(/C=C2\CC/C(=C\c3cc(OC)c(O)c(OC)c3)C2=O)cc(OC)c1O | -10 | 17 | -2 | 101* | -56 | 1
O=C1c2ccccc2C(=O)C1c1nccc2ccccc12 | -2 | 1 | 35 | 58* | 15 | 39
CC(C)Cc1nnc(NC(=O)C2CSC3(C)CCC(=O)N23)s1 (stereo not drawn) | x | x | x | x | -2 | x
N#Cc1cccc(NC(=O)c2cncn2-c2ccccc2)c1 | x | x | x | x | -19 | x
O=c1oc2ccccc2c(Nc2cc3ccccc3cc2O)c1[N+](=O)[O-] | -6 | -5 | -23 | 53* | 7 | 2
C/C(N)=C(/C#N)C(=O)CSc1nc2cc(Cl)ccc2s1 | -1 | -2 | -13 | 53* | 5 | 0
COc1cccc(NC(=O)Cc2nnc(SCC(=O)NC3CCCCC3)n2C)c1 | x | x | x | x | 1 | x
COc1cccc(C(=O)C2CCCN(Cc3cccc(-n4nc(C)cc4C)c3)C2)c1 (stereo not drawn) | 1 | -4 | -23 | 7 | 2 | 0
C=C(C)CCC(C)N1CCC(n2nccc2NC(=O)CCCc2ccccc2)CC1 (stereo not drawn) | x | x | x | x | 3 | x
O=C(Cn1c(=O)n(-c2ccccc2)c(=O)c2sccc21)N1CCCC1 | -2 | 0 | 6 | 105* | -2 | -1
Cc1ccc(N2NC(=O)/C(=C/c3ccc(-c4ccc(Cl)c(C(=O)O)c4)o3)C2=O)cc1 | 1 | 0 | -33 | 32 | 28 | 1

Screening results: PubChem BioAssay, several laboratories
